Compound in the test: Cc1ccc(-c2ccc3c(ccc4sc5c(c43)NC[C@@H](C)NC5=O)n2)cn1
The test can be described thus: kinase activity remaining relative to vehicle control; higher = less inhibition. Here is the method: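 In vitro radiometric kinase profiling of the MK2 inhibitor PF-3644022 at 0.1, 1 and 10 µM against a panel of kinases (MRC International Centre for Kinase Profiling, Dundee). Read-out is % kinase activity remaining relative to the vehicle control, mean of n=2.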

UniProt Q8IWQ3, sequence (Q8IWQ3 whole entry, looked up): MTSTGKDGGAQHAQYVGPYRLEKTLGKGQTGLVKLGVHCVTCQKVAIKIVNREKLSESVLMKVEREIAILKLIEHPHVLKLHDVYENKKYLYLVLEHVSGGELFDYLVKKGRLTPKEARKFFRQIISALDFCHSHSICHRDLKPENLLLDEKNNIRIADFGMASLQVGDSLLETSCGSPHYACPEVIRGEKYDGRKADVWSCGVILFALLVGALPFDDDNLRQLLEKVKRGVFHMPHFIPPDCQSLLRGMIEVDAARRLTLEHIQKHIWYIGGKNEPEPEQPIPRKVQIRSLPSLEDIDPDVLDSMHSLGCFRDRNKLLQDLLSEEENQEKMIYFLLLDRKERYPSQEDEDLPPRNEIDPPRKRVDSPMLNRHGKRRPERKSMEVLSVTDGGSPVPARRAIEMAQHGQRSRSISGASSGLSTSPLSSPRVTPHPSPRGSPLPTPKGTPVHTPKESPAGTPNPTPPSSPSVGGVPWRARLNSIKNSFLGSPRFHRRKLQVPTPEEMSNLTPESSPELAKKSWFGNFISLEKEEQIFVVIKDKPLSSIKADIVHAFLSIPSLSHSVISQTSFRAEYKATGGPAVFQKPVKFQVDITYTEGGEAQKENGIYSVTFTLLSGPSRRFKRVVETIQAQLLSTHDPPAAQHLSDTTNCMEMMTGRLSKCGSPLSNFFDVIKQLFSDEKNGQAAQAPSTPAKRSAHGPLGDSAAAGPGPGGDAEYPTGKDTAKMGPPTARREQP
UniProt Q8TDC3, sequence (Q8TDC3 whole entry, looked up): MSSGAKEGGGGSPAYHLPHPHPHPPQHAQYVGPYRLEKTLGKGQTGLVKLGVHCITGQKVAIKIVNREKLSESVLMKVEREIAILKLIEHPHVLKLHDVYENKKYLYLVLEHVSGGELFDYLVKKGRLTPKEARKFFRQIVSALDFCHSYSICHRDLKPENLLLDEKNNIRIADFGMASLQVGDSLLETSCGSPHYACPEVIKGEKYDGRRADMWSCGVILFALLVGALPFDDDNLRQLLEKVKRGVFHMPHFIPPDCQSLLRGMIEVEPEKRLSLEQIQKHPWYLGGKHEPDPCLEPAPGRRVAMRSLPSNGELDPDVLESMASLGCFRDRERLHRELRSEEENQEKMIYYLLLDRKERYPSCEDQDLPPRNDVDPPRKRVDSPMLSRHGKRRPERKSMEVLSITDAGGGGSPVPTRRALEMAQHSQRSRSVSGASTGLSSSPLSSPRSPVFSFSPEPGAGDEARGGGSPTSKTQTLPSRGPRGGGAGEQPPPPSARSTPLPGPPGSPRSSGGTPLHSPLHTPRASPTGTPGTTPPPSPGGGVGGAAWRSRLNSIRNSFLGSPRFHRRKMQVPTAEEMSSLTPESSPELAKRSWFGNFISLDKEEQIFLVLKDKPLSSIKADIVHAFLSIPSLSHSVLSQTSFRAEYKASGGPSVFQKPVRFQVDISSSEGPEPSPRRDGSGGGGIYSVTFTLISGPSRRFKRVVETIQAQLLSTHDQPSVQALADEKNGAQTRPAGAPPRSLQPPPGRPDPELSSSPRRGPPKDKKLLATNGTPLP
UniProt Q9P289, sequence (Q9P289 whole entry, looked up): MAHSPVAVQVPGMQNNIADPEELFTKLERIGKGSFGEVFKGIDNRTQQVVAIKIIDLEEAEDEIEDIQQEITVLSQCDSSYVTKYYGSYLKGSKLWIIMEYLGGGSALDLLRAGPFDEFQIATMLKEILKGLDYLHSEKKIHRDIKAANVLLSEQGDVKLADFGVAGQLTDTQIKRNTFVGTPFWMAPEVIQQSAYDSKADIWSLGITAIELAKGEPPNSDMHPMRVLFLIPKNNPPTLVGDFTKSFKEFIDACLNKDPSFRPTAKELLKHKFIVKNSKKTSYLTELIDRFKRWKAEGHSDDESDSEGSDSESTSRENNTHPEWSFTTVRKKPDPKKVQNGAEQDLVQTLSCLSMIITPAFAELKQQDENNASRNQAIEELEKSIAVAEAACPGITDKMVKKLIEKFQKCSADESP
UniProt Q8IVH8, sequence (Q8IVH8 whole entry, looked up): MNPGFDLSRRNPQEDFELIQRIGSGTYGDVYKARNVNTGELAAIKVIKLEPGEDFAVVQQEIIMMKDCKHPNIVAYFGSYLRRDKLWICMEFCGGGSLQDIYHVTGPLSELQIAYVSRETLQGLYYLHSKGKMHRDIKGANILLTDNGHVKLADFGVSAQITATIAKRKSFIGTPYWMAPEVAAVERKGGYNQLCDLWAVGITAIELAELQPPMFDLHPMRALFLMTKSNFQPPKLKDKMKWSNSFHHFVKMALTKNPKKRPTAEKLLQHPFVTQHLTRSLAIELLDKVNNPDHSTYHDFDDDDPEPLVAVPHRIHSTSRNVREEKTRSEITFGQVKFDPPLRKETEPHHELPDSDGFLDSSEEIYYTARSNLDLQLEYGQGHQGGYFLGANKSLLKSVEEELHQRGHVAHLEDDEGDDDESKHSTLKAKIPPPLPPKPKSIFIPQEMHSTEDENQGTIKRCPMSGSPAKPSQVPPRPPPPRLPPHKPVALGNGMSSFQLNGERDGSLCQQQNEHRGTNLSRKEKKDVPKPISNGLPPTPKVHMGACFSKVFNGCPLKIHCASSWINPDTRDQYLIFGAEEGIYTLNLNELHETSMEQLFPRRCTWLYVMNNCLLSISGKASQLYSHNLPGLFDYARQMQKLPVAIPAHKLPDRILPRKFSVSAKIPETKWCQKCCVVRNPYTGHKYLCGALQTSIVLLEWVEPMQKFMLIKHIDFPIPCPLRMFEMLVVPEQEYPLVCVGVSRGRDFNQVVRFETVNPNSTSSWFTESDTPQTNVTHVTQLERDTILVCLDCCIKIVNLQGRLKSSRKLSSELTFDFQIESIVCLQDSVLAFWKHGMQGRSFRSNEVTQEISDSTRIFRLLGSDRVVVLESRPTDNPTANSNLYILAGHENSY
UniProt O96013, sequence (O96013 whole entry, looked up): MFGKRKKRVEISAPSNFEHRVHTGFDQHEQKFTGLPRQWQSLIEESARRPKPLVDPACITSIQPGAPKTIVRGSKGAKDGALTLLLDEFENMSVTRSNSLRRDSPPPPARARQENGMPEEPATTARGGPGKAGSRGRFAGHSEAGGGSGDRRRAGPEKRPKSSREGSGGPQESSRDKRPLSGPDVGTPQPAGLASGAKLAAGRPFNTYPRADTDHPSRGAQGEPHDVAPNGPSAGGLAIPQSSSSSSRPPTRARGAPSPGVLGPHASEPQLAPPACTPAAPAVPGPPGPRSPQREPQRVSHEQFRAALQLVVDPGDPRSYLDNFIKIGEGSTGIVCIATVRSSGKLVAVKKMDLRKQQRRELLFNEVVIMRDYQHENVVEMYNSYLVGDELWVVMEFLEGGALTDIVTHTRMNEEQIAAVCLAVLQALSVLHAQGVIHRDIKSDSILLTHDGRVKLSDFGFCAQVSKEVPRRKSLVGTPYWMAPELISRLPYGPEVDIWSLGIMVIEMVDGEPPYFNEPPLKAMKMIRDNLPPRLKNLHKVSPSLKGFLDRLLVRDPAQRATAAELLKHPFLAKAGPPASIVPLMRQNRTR
UniProt Q8N4C8, sequence (Q8N4C8 whole entry, looked up): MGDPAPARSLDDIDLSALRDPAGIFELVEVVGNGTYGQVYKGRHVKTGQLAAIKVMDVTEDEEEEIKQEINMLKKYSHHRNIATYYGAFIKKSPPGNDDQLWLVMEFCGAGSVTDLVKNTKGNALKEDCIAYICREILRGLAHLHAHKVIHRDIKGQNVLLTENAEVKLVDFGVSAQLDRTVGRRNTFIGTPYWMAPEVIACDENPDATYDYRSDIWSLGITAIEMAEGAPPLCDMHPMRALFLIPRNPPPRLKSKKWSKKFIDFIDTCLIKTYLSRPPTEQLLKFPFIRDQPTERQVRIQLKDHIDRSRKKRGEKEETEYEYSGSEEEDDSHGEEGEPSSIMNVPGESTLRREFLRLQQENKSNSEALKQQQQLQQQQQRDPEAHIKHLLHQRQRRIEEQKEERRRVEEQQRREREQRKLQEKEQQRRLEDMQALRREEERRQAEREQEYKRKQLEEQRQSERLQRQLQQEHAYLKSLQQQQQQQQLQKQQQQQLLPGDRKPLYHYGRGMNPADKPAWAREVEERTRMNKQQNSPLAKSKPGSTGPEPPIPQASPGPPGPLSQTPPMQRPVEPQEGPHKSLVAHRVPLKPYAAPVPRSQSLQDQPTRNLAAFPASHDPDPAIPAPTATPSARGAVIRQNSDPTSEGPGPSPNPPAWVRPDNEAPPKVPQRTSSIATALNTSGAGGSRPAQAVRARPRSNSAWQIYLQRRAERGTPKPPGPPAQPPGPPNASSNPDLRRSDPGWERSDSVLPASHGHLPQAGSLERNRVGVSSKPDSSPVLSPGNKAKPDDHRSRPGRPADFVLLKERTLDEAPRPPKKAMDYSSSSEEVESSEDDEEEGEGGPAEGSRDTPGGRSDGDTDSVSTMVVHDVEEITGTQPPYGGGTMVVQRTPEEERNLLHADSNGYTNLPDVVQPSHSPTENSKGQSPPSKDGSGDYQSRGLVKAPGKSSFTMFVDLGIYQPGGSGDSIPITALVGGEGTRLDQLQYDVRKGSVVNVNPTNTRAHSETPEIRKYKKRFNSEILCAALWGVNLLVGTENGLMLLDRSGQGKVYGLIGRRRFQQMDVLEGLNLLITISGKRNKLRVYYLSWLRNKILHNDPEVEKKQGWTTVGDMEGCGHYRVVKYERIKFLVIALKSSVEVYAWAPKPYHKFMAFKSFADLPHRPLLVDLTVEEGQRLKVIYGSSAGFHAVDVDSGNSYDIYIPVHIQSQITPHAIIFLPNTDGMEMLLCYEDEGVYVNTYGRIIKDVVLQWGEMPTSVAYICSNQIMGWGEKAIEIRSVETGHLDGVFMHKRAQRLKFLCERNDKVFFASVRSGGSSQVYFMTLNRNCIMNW

For PIM3 (UniProt Q86V86), the kinase activity remaining is 55% (inhibitor concentration 0.1 µM), 18% (inhibitor concentration 1 µM) and 3% (inhibitor concentration 10 µM).
As for TAO1, the kinase activity remaining by setting is: (inhibitor concentration 0.1 µM) 109%; (inhibitor concentration 1 µM) 98%; (inhibitor concentration 10 µM) 70%.
The corresponding values for BRSK2 (UniProt Q8IWQ3) are 77%, 32% and 8%.
The corresponding values for PAK4 (UniProt O96013) are 103%, 88% and 82%.
The corresponding values for MAP4K3 (UniProt Q8IVH8) are 98%, 72% and 41%.
MAP4K5 (UniProt Q9Y4K4): the kinase activity remaining (inhibitor concentration 0.1 µM) came out at 111%, the kinase activity remaining (inhibitor concentration 1 µM) is 108% and the kinase activity remaining (inhibitor concentration 10 µM) was found to be 61%.
The like results for MINK1 (UniProt Q8N4C8) were, in that order, 98%, 97% and 40%.
Turning to ASK1 (UniProt Q99683), the kinase activity remaining was 106% (inhibitor concentration 0.1 µM), 80% (inhibitor concentration 1 µM) and 10% (inhibitor concentration 10 µM).
The like results for MST4 (UniProt Q9P289) were, in that order, 99%, 101% and 91%.
Turning to IR, the kinase activity remaining by setting is: (inhibitor concentration 0.1 µM) 123%; (inhibitor concentration 1 µM) 125%; (inhibitor concentration 10 µM) 133%.
The like results for MAPKAP-K3 were, in that order, 114%, 62% and 30%.
Turning to PLK1 (UniProt P53350), the kinase activity remaining by setting is: (inhibitor concentration 0.1 µM) 102%; (inhibitor concentration 1 µM) 114%; (inhibitor concentration 10 µM) 98%.
The corresponding values for p38 alpha MAPK are 94%, 94% and 83%.
The corresponding values for BRSK1 (UniProt Q8TDC3) are 86%, 55% and 29%.

The values above are taken from the supplement of paper PMC6378613.
